High-throughput results as filed in PubChem BioAssay.
MEKK3 PB1 HTS: modulators of MEKK3-MEK5 PB1 binding, primary screen, biochemical, wildtype MEKK3, multiplex bead flow cytometry, Alexa488-MEK5; Mitogen-activated protein kinase kinase kinase 3 (Homo sapiens), Q99759; bead-based flow cytometry, Alexa488-MEK5 binding to MEKK3; actives lie on both sides; 0 = blocked by unlabeled MEK5, 100 = vehicle; binding response (% of control), % at 10 µM; actives 1.4% (n = 290,000); AID 1529, 2009;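 active = binding response more than 3 SD above or below the average of its plate-row segment, actives on both sides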;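 also: Alexa488 bead fluorescence after subtracting the streptavidin-only scavenger bead signal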
Target sequence (Q99759 whole entry, looked up): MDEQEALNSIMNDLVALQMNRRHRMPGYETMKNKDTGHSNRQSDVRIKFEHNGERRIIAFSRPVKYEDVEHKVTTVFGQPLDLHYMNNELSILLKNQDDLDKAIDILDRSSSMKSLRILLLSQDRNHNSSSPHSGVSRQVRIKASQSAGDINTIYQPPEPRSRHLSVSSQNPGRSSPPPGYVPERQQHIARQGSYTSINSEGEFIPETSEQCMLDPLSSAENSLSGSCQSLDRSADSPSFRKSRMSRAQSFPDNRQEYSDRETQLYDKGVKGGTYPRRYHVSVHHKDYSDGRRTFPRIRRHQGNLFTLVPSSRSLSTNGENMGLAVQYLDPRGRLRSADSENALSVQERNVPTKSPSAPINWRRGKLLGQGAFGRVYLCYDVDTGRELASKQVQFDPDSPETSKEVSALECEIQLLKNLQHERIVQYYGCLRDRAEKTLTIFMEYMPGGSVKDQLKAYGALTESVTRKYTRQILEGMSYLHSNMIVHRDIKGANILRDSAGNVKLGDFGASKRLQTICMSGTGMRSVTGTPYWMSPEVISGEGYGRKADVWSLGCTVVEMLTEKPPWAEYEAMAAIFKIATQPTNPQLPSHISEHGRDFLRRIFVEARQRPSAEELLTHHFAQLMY
ABCB6 inh 2: ABCB6 transporter inhibitors, primary screen, K562-ABCB6 cells, flow cytometry, MLPCN library; ATP-binding cassette sub-family B member 6 (Homo sapiens), Q9NP58; K562-ABCB6 porphyrin accumulation, 1 h; hits give low values; fluorescence ratio to DMSO, % at 10 µM; actives 0.19% (n = 360,000); AID 602162, 2011;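 active = fluorescence ratio to DMSO below 75%, the collection mean minus 3 SD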;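 also: signal is porphyrin accumulated inside mitochondria; lower ratio means ABCB6 inhibition with less porphyrin fluorescence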
MEKK2 WT-MEK5: modulators of MEK5 binding to wildtype MEKK2, primary screen, biochemical, multiplex bead flow cytometry, Alexa488-MEK5; Mitogen-activated protein kinase kinase kinase 2 (Homo sapiens), Q9Y2U5; Alexa488-MEK5 binding to MEKK2 WT; actives lie on both sides; binding response (% of control), % at 10 µM; actives 1.1% (n = 290,000); AID 1531, 2009; in the data active = binding response below about 67% or above about 130%
CRFR2-BP antag: antagonists of CRF-BP/CRF-R2 complex, primary screen, cell-based, HEK293, calcium dye fluorescence, uHTS. actives 0.59% (n = 350,000). inhibition, % at 11.8 µM. CRF-induced calcium fluorescence;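 active = inhibition of the ligand-induced calcium signal above about 50% at the single tested concentration, limit read from the data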
CRFBP-R2 agonist: agonists of CRF-BP/CRF-R2 complex, primary screen, cell-based, HEK293, calcium dye fluorescence, uHTS; CRF-binding protein / CRF receptor 2 complex (human); calcium dye fluorescence (FLIPR); percent of saturating CRF peptide response; activation, % at 13.2 µM; actives 0.46% (n = 350,000); AID 588473, 2011;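 active = activation of at least 50%, plus an integration ratio under a set limit after plate pattern correction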
MEKK2 mut-MEK5: MEK5 binding signal on mutant MEKK2 PB1, primary screen, biochemical, multiplex bead flow cytometry, Alexa488-MEK5. Alexa488-MEK5 binding to MEKK2 mutant. percent response, % at 10 µM. actives 0.35% (n = 290,000). AID 1530, 2009; in the data active = percent response above about 24%, passing the limit was not always enough
A number is an active result; – = inactive; · = not tested or not shown; [ ] = another dose, or the depositor's remark. This is a sample that favours compounds with a hit; in the whole collection about 2.9% have one here.

SMILES	MEKK3 PB1 HTS	ABCB6 inh 2	MEKK2 WT-MEK5	CRFR2-BP antag	CRFBP-R2 agonist	MEKK2 mut-MEK5
COc1cc(/C=C/c2cc[n+](C)cc2)ccc1OCC(=O)Nc1ccc(Cl)c(Cl)c1	–	–	237	–	–	75
O=S(=O)(Nc1nc(SCc2ccc(Cl)cc2)n[nH]1)c1ccccc1	–	–	–	–	–	–
CCOC(=O)c1cccc(C2=CC(=O)C[C@H](c3ccc(OC)cc3)C2)c1	·	–	·	–	–	·
O=C(COc1ccccc1)N[C@@H]1c2ccccc2CC[C@H]1OCc1ccccc1	·	–	·	–	–	·
Cc1cc(Br)cc(Cl)c1OC(=O)c1ccncc1	1.0[inhibitor]	–	1.0[inhibitor]	–	–	–
Cc1ccc(S(=O)(=O)N2CCC(=O)N(C(COCc3ccc(Cl)c(Cl)c3)Cc3ccccc3)CC2)cc1 (stereo not drawn)	–	·	–	–	71	–
COC(=O)c1cc(NC(=O)COC(=O)C2COc3ccccc3O2)cc(C(=O)OC)c1 (stereo not drawn)	·	–	·	–	–	·
COC(=O)CCC(=O)N1CCCC(CO)(Cc2ccccc2F)C1 (stereo not drawn)	–	–	–	–	–	–
COc1ccc(OC)c(C(C)NC(=O)C23CC4CC(CC(C4)C2)C3)c1 (stereo not drawn)	–	–	–	–	–	–
Cc1c(Cl)c([N+](=O)[O-])nn1CC(=O)NC1CCCCC1	–	–	–	98.5	–	–
CCOc1cccc(C2C(C(=O)c3ccc(C)o3)=C(O)C(=O)N2c2nccs2)c1 (stereo not drawn)	–	–	–	–	159	–
Cc1ccc2c(c1)C(=O)CC(c1ccccc1)S2 (stereo not drawn)	·	–	·	–	–	·
C[C@@H](C(=O)NC1CCN(Cc2ccccc2)CC1)N1C(=O)N2CCc3c([nH]c4ccccc34)[C@@]2(C)C1=O	–	–	–	–	–	–
CCOC(=O)C1=C(c2ccccc2)NC(=O)NC1c1cc(Cl)c(O)c(OC)c1 (stereo not drawn)	–	–	–	–	–	–
Cc1cc(N2CCN(c3ncccn3)CC2)nc2c(C)cccc12	–	–	–	–	–	–
CC(C)c1ccc2c(c1)CCC1C(C)(CN)CCCC21C (stereo not drawn)	36[inhibitor]	–	155	–	–	25
Cc1ccc(C2=NN(C(=O)c3cccs3)C(c3ccccc3O)C2)cc1 (stereo not drawn)	–	–	–	74.7	–	–
COC(=O)N1C(=O)[C@@](c2ccccc2)(C(C)C)N1C(=O)OC	–	–	–	–	–	–
CC1CCCCN1S(=O)(=O)c1ccc(C(=O)N(CCCN(C)C)c2nc3ccc(Br)cc3s2)cc1 (stereo not drawn)	–	–	258.0	–	–	76.0
O=C1CCc2cc(S(=O)(=O)N3CCC(C(=O)NC4CCCCCCC4)CC3)ccc2N1	–	–	–	68	–	–
COc1ccc(CNc2oc(COc3ccccc3)nc2C#N)cc1	·	–	·	52	–	·
Cc1ccc2c(c1)nnn2C1CCN(CC(=O)N(c2ccccc2)c2ccccc2)CC1	–	–	–	–	–	–
C[C@@H]1CCCCO[C@@H](CN(C)CC2CC2)[C@@H](C)CN([C@H](C)CO)C(=O)c2cc(N(C)C)ccc2O1	·	–	·	65.7	–	·
COc1cc([N+](=O)[O-])ccc1-c1ccc(/C=N/NC(=O)OC(C)(C)C)o1	–	–	–	–	57	–
CSc1ncc(C(=O)Nc2cccc(Cl)c2)c(C)n1	–	–	–	–	–	–
SMILES	MEKK3 PB1 HTS	ABCB6 inh 2	MEKK2 WT-MEK5	CRFR2-BP antag	CRFBP-R2 agonist	MEKK2 mut-MEK5
NNC(=O)c1nc(-c2ccccc2)cc(-c2ccccc2)n1	–	–	–	–	–	–
O=C(Nc1ccc(Cl)c(-c2nc3ccccc3[nH]2)c1)c1ccc2c(c1)OCO2	–	–	–	–	–	–
CCOC(=O)C1CCCN(S(=O)(=O)c2cc(Br)cc3c2N(C(=O)CC)CC3)C1 (stereo not drawn)	–	–	–	–	–	–
Cc1ccc2nc(N(CCN(C)C)C(=O)c3ccc4ccccc4c3)sc2c1	–	–	–	–	–	–
O=C1c2ccccc2S(=O)(=O)c2cc(C(=O)N3CCC(C(=O)N4CCCCC4)CC3)ccc21	–	·	–	–	–	–
COC(=O)c1ccc(OCC(O)CN2C(=O)c3ccccc3S2(=O)=O)cc1 (stereo not drawn)	–	–	–	58	–	–
Brc1cccc(C2CC(c3ccccc3)n3nnnc3N2)c1 (stereo not drawn)	–	–	–	55	–	–
C=Cn1cc[n+](CC(=O)c2ccc(Br)cc2)c1	–	–	–	–	–	–
CN(C)CCCN(C(=O)c1ccc(S(=O)(=O)N2CCCCCC2)cc1)c1nc2cc3c(cc2s1)OCO3	·	–	·	–	–	·
CCCCCCCCNC(=O)/C(C#N)=C/c1ccccc1[N+](=O)[O-]	–	–	–	–	62	–
COc1ccc(-n2c(SCCNCCO)nc3sc4c(c3c2=O)CCCC4)cc1	–	–	144.0	–	–	24.0
O=C(C(c1ccccc1)c1ccccc1)N1CCN(CCN2C(=O)c3cccc4cccc(c34)C2=O)CC1	–	–	–	52	–	–
Cc1noc(C)c1S(=O)(=O)N1CCC(C(=O)N2CCN(c3ccc(F)cc3)CC2)CC1	–	·	–	60	–	–
Cc1ccc(S(=O)(=O)N2CCOC2CNC(=O)C(=O)NCCN(C)C)cc1 (stereo not drawn)	–	–	–	–	–	–
O=C(NCc1csc(-c2cccs2)n1)c1ccccc1	–	–	–	77	–	–
CN(C)c1ccc(/C=C2\SC(N3CCCCC3)=NC2=O)cc1	–	–	–	–	51	–
CC(=O)N1CCCC1(C(=O)O)c1ccccc1 (stereo not drawn)	–	–	-3.0	–	–	–
COc1ccc(OC)c(/C=C2\NC(=O)NC2=O)c1	–	–	–	–	–	–
CCOC(=O)N1CCN(S(=O)(=O)c2ccc(C)c(C)c2C)CC1	–	–	–	94	–	–
